# Reference: PubChem BioAssay AID2071 (Sanford-Burnham Center for Chemical Genomics, 2009)
# In all, about 280,000 compounds went through this assay and about 1,700 (0.61%) were called active. The sample holds actives, similar compounds and a random draw of the others, so the mix is not that of the screen. No stated cut-off is given here; in the data, active means inhibition mostly above about 24% (no sharp cut-off); inactive means mostly below about 32%.
# Test: NALP1 inflammasome inhibitors in reconstituted yeast, colorimetric, S. cerevisiae, triplicate retest (AID 2071)
# Conditions: S. cerevisiae NALP1/ASC/caspase-1 growth, X-gal OD620, 72 h, stronger effect = higher value
structure (smiles),measurement,setting,value
COc1ccc(Cl)cc1NC(=O)CN1CCN(C(=O)N2CCOCC2)CC1,inhibition,at 10 µM unless noted,5.1% (inactive)
CC(C)CC(=O)N1CCN(Cc2cccc(Cl)c2)CC1,inhibition,at 10 µM unless noted,10.5% (inactive)
Nc1c(C(=O)NCc2ccccc2)nnn1Cc1cccc(Cl)c1,inhibition,at 10 µM unless noted,7% (inactive)
Clc1cccc(CN2COc3c(cc(Cl)c4cccnc34)C2)c1,inhibition,at 10 µM unless noted,125% (active)
CCC(NC(=O)c1cc(COc2ccc(F)c(F)c2)on1)c1ccncc1 (stereo not given),inhibition,at 10 µM unless noted,0.6% (inactive)
Cc1ccc(NS(=O)(=O)c2ccc(-c3coc(C)n3)cc2)c(C)c1,inhibition,at 10 µM unless noted,3.2% (inactive)
COc1cccc(CNC(=O)CCCC(=O)Nc2cccc([N+](=O)[O-])c2)c1,inhibition,at 10 µM unless noted,-4.2% (inactive)
O=C(CSCC(=O)Nc1cccc([N+](=O)[O-])c1)Nc1ccccc1,inhibition,at 10 µM unless noted,27.6% (inactive)
COC(=O)/C=C\C(=O)Nc1cccc([N+](=O)[O-])c1,inhibition,at 10 µM,108% (active)
same,inhibition,"triplicate retest, at 20 µM",116%
O=S1(=O)CCOC[C@H](CC2CCCCC2)N1Cc1ccc(F)cc1,inhibition,at 10 µM unless noted,22.6% (inactive)
C/C(=N\NC(=O)C1(C)CC1(Br)Br)c1ccc(C)cc1C (stereo not given),inhibition,at 10 µM unless noted,-0.3% (inactive)
O=C(COc1ccc(Cl)cc1)N1CCN(c2cccc(C(F)(F)F)c2)CC1,inhibition,at 10 µM unless noted,-4.3% (inactive)
CCC(=O)c1ccc(OCC(O)CN2CCN(c3cccc(C(F)(F)F)c3)CC2)cc1 (stereo not given),inhibition,at 10 µM,52.2% (active)
same,inhibition,"triplicate retest, at 20 µM",65.2%
CCC(=O)c1ccc(OCC(O)CN2CC(C)OC(C)C2)cc1 (stereo not given),inhibition,at 10 µM unless noted,0.7% (inactive)
COc1ccc(S(=O)(=O)N2CCOC2CNC(=O)C(=O)NCc2ccncc2)cc1C (stereo not given),inhibition,at 10 µM unless noted,0.1% (inactive)
CCC(=O)c1cn(CCOc2ccccc2OC)c2ccccc12,inhibition,at 10 µM unless noted,14.8% (inactive)
OCCn1c(-c2ccccc2)csc1=Nc1ccccc1,inhibition,at 10 µM unless noted,50.3% (active)
Cc1csc(=NC(=O)c2ccccc2)n1CCO,inhibition,at 10 µM unless noted,2.4% (inactive)
Cc1csc(=Nc2ccccc2)n1CCO,inhibition,at 10 µM unless noted,26.1% (inactive)
O=C(NCCCN1CCOCC1)c1cc(-c2ccccc2F)no1,inhibition,at 10 µM unless noted,20.9% (inactive)
C[N+](C)(C)CCNC(=O)c1cc[n+](Cc2ccccc2)c(/C=N/O)c1,inhibition,at 10 µM unless noted,6.7% (inactive)
O=C(NC1CCCC1)c1cc(-c2ccccc2)on1,inhibition,at 10 µM unless noted,15.4% (inactive)
CC(=O)C(C)n1cnc2scc(-c3ccc(C)cc3)c2c1=O (stereo not given),inhibition,at 10 µM unless noted,-5% (inactive)
C/C(=N\NC(=O)COc1ccc(C)cc1[N+](=O)[O-])c1ccc2c(c1)OCCO2,inhibition,at 10 µM unless noted,12% (inactive)
COCCCNC(=O)COc1cc(C)c(Cl)c(C)c1,inhibition,at 10 µM unless noted,33.8% (active)
CCOc1ccc(NS(=O)(=O)c2ccc(OCC(=O)NCCCOC)cc2)cc1,inhibition,at 10 µM unless noted,-2.5% (inactive)
COCCNC(=O)COc1ccccc1C,inhibition,at 10 µM unless noted,6.3% (inactive)
CCSc1nsc(NC(=O)Nc2ccccc2OC)n1,inhibition,at 10 µM unless noted,18.6% (inactive)
COc1ccc(C(CCNCc2ccccc2F)c2ccc(F)cc2)cc1 (stereo not given),inhibition,at 10 µM,46.5% (active)
same,inhibition,"triplicate retest, at 20 µM",74.4%
COc1cccc(CNCCc2c[nH]c3ccccc23)c1OCc1ccccc1F,inhibition,at 10 µM unless noted,-3.7% (inactive)
COc1ccc(CC(=O)NC(C)CCc2ccccc2)cc1 (stereo not given),inhibition,at 10 µM unless noted,7.9% (inactive)
CCCCNC(=O)C1CCCNC1=O (stereo not given),inhibition,at 10 µM unless noted,42.8% (active)
CCCOc1ccc(NC(=O)C2CCCNC2=O)cc1 (stereo not given),inhibition,at 10 µM unless noted,7.4% (inactive)
CCCCNC(=O)C1CCC(=O)N1CCc1ccccc1 (stereo not given),inhibition,at 10 µM unless noted,-0.8% (inactive)
O=[N+]([O-])c1ccc(NC(=S)N2CCN(c3ccccn3)CC2)cc1,inhibition,at 10 µM unless noted,9.2% (inactive)
CC(=O)N1c2ccc(S(=O)(=O)N3CCCC(C(=O)NCc4ccc(Cl)cc4)C3)cc2CC1C (stereo not given),inhibition,at 10 µM unless noted,-3.9% (inactive)
COc1ccccc1NC(=O)C1CCN(C(=O)c2ccc(C(C)(C)C)cc2)CC1,inhibition,at 10 µM unless noted,3.2% (inactive)
CC(C)CC(=O)NC(=S)Nc1ccc(F)cc1F,inhibition,at 10 µM unless noted,42.9% (active)
CN(c1ccc(O)cc1)c1nc(-c2cccnc2)cs1,inhibition,at 10 µM unless noted,12.3% (inactive)
CCCCNC(=O)CSc1nc2n[nH]c(C)c2c(=N)n1-c1cccc(Cl)c1C,inhibition,at 10 µM unless noted,-3.5% (inactive)
CC(C)CC(=O)NC(=S)Nc1cc(C(=O)O)ccc1Cl,inhibition,at 10 µM unless noted,11.6% (inactive)
COc1ccc(-c2c(C#Cc3ccccc3)c3ccccc3n2C)cc1,inhibition,at 10 µM unless noted,15.3% (inactive)
O=C(NCc1cccs1)C1CCN(S(=O)(=O)c2ccc(Cl)cc2)CC1,inhibition,at 10 µM unless noted,23.6% (active)
O=C(NC(=S)Nc1ccc(Cl)cc1Cl)C1CC1,inhibition,at 10 µM unless noted,10.6% (inactive)
CC1(C)Cc2cccc(OCC(=O)NCc3ccccc3)c2O1,inhibition,at 10 µM unless noted,-5.5% (inactive)
FC(F)(F)c1nnc2c3ccccc3c(Cl)nn12,inhibition,at 10 µM unless noted,2.1% (inactive)
CC1Cc2cc(/C(O)=C3\C(=O)C(=O)N(Cc4cccnc4)C3c3ccccc3F)ccc2O1 (stereo not given),inhibition,at 10 µM unless noted,29.4% (inactive)
COc1ccc(-n2nc(C(=O)NCC(=O)N3CCN(c4ccccc4OC)CC3)c3ccccc3c2=O)c(OC)c1,inhibition,at 10 µM unless noted,20.4% (inactive)
COc1ccc(C2C(C(C)=O)=C(O)C(=O)N2CCc2c[nH]c3ccccc23)cc1 (stereo not given),inhibition,at 10 µM unless noted,5.6% (inactive)
COc1cc(C2C(C(=O)c3ccc(C)o3)=C(O)C(=O)N2Cc2cccnc2)ccc1O (stereo not given),inhibition,at 10 µM unless noted,-2.8% (inactive)
Cc1ccc(S(=O)(=O)N2CCN=C2SCc2c(F)cccc2Cl)cc1,inhibition,at 10 µM unless noted,14.5% (inactive)
Cc1cccc(NC(=O)c2ccc(S(=O)(=O)N(C)CC3CCCO3)cc2)c1C (stereo not given),inhibition,at 10 µM unless noted,15.7% (inactive)
COCc1c(N)c(C)nc(Cl)c1C#N,inhibition,at 10 µM unless noted,-22.9% (inactive)
Cc1nc(NCc2ccccc2)c(C(N)=O)c2c1COC(C)(C)C2,inhibition,at 10 µM unless noted,37.7% (active)
C=CS(=O)c1sc(Cl)c(N2CCOCC2)c1[N+](=O)[O-] (stereo not given),inhibition,at 10 µM unless noted,37.6% (active)
O=C(CN1CCN(C(=O)C2CCCO2)CC1)Nc1c(Cl)cccc1Cl (stereo not given),inhibition,at 10 µM unless noted,17.6% (inactive)
CCOCCCNC(=O)C(NC(=O)c1ccc(=O)[nH]c1)c1ccc(Cl)cc1 (stereo not given),inhibition,at 10 µM unless noted,38.8% (active)
CC(C)(C)NC(=O)NCc1ccco1,inhibition,at 10 µM unless noted,41.4% (active)
O=C(NCCCc1ccccc1)C(=O)NCC1OCCN1S(=O)(=O)c1ccccc1 (stereo not given),inhibition,at 10 µM unless noted,-4.3% (inactive)
CC(C)Cc1nc(Cl)c(C#N)c2c1CCC2,inhibition,at 10 µM unless noted,8% (inactive)
COc1cccc(CNc2ncc(-c3ccccc3)n2C)c1,inhibition,at 10 µM unless noted,-8.5% (inactive)
CCOCCCNC(=O)C(NC(=O)c1ccc(=O)[nH]c1)c1ccc(C)cc1 (stereo not given),inhibition,at 10 µM unless noted,-4% (inactive)
COc1cccc(NC(=O)[C@H](Cc2c[nH]c3ccccc23)NC(=O)[C@@H]2Cc3ccccc3CN2)c1,inhibition,at 10 µM unless noted,17.2% (inactive)
COc1ccc(NCCc2ccccn2)cc1,inhibition,at 10 µM unless noted,8.9% (inactive)
COc1ccc(N2C(=O)C3CCCN3C2c2cccc(OC)c2)cc1 (stereo not given),inhibition,at 10 µM unless noted,-8.3% (inactive)
CCCCNC(=O)CSc1nnc(-c2ccco2)n1C,inhibition,at 10 µM unless noted,10.9% (inactive)
CCOCCCNC(=O)C(NC(=O)CNC(=O)c1ccccc1)c1ccc(C)cc1 (stereo not given),inhibition,at 10 µM unless noted,38.2% (active)
Cc1ccc(-n2c(SCC(=O)NCCC3=CCCCC3)nc3n[nH]c(C)c3c2=N)cc1Cl,inhibition,at 10 µM unless noted,39.4% (active)
Cc1ccc(-n2ncc(C(=O)NC3CC3)c2C2CCN(C(=O)OC(C)(C)C)CC2)c(C)c1,inhibition,at 10 µM unless noted,-2.6% (inactive)
Cc1ccc(NC(=O)c2cc3ccccc3o2)cc1,inhibition,at 10 µM unless noted,8.6% (inactive)
CC(C)(C)c1ccc(NC(=O)NCc2ccco2)cc1,inhibition,at 10 µM unless noted,21.4% (inactive)
Cn1c(SCC(=O)Nc2ccc(Br)cc2F)nnc1-c1ccco1,inhibition,at 10 µM unless noted,31.1% (active)
O=C(NCc1ccc(Cl)cc1)C1CCN(S(=O)(=O)c2cccs2)CC1,inhibition,at 10 µM unless noted,4% (inactive)
O=C(Nc1ccc(C(=O)N2CCOCC2)cc1)Nc1cccc(C(F)(F)F)c1,inhibition,at 10 µM unless noted,-1.5% (inactive)
COc1cccc(-n2c(SCC(=O)NC3CCCCC3)nc3n[nH]c(C)c3c2=N)c1,inhibition,at 10 µM unless noted,-7.2% (inactive)
O=C(CN1CCCCCC1)Nc1ccc(Br)cc1[N+](=O)[O-],inhibition,at 10 µM unless noted,-4.1% (inactive)
COc1ccccc1C(=O)COC(=O)CNS(=O)(=O)c1ccc(NC(C)=O)cc1,inhibition,at 10 µM unless noted,16.9% (inactive)
COc1ccc(N(C)C(=O)C2CCN(S(=O)(=O)c3cccc4nsnc34)CC2)cc1,inhibition,at 10 µM unless noted,9.7% (inactive)
Cc1cc(NC(=O)c2ccccc2C)no1,inhibition,at 10 µM unless noted,17% (inactive)
COc1ccc(C2C(C(C)=O)=C(O)C(=O)N2Cc2cccnc2)cc1 (stereo not given),inhibition,at 10 µM unless noted,33.6% (active)
O=C(NCc1cccs1)C1CCN(S(=O)(=O)c2ccc3c(c2)OCCO3)CC1,inhibition,at 10 µM unless noted,-1.6% (inactive)
COc1ccc(N2C(=O)C3CCCN3C2c2cccs2)cc1 (stereo not given),inhibition,at 10 µM unless noted,11.5% (inactive)
CC(=O)c1ccc(NC(=S)NC(=O)CC(C)C)cc1,inhibition,at 10 µM unless noted,27.8% (inactive)
CCOCCCNC(=O)C(NC(=O)CNC(=O)c1ccccc1)c1ccc(OC)cc1 (stereo not given),inhibition,at 10 µM unless noted,-2.8% (inactive)
O=C(Nc1nnc(C2CC2)s1)c1cc(Cl)sc1Cl,inhibition,at 10 µM unless noted,5.9% (inactive)
CCn1c(SCC(=O)NC2CC2)nnc1-c1ccccn1,inhibition,at 10 µM unless noted,20% (inactive)
CC(=O)Nc1ccc(NC(=O)CS(=O)(=O)c2cn(CC(=O)N3CCCCC3)c3ccccc23)cc1,inhibition,at 10 µM unless noted,5.8% (inactive)
Cc1ccccc1C(=O)NC(=S)NC1CC1,inhibition,at 10 µM unless noted,12.2% (inactive)
Cn1c(SCC(=O)c2cccs2)nnc1-c1ccco1,inhibition,at 10 µM unless noted,14.7% (inactive)
O=C(NCC(=O)N1CCN(c2ncc(C(F)(F)F)cc2Cl)CC1)c1ccc(Br)o1,inhibition,at 10 µM unless noted,6.1% (inactive)
CCOCCCNC(=O)C(NC(=O)c1ccccc1O)c1ccccc1 (stereo not given),inhibition,at 10 µM unless noted,-7.8% (inactive)
Cc1nc(NCCN)c(C#N)c2c1COC(C)(C)C2,inhibition,at 10 µM unless noted,8.1% (inactive)
Cc1ccccc1NC(=O)NCc1ccco1,inhibition,at 10 µM unless noted,23.9% (inactive)
COc1ccc(CCNC(=O)C(=O)NCC2OCCN2S(=O)(=O)c2cccs2)cc1OC (stereo not given),inhibition,at 10 µM unless noted,0.8% (inactive)
Cn1c(SCC(=O)C(C)(C)C)nnc1-c1ccccn1,inhibition,at 10 µM unless noted,43.3% (active)
Cc1nc(Cl)c(C#N)c2c1CCCC2,inhibition,at 10 µM unless noted,41.9% (active)
Cn1c(SCC(=O)c2ccc(F)cc2)nnc1-c1ccccn1,inhibition,at 10 µM unless noted,4.2% (inactive)
COc1ccc(N2C(=O)C3CCCN3C2c2cc(OC)c(OC)cc2OC)cc1 (stereo not given),inhibition,at 10 µM unless noted,41.6% (active)
CCc1ccc(/C=N/NC(=O)c2nnn(-c3nonc3N)c2CN2CCc3ccccc32)cc1,inhibition,at 10 µM unless noted,0% (inactive)
O=C(CCCCCn1c(=S)[nH]c2ccsc2c1=O)NC1CCCCC1,inhibition,at 10 µM unless noted,-20.3% (inactive)
Cc1[nH]n(C(N)=S)c(=O)c1N=Nc1ccc(Cl)cc1Cl,inhibition,at 10 µM unless noted,0.4% (inactive)
CCOCCCNC(=O)C(NC(=O)Cc1c[nH]c2ccccc12)c1ccc(OC)cc1 (stereo not given),inhibition,at 10 µM unless noted,6.3% (inactive)
